# Measurements: the supplement of paper PMC6555819
# Legend:
# Assay in all cases: PBM binding z-score (relative to random genomic background probes); higher = stronger binding; sequences stand for … in GC…GCGATTGACAGCGTAGAATGAAGG
# [1] = system: FXR:RXRa (NR concentration 270 nM, RXRa partner concentration 90 nM)
# In short: (§1)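 Probes were double-stranded and carried 34-nt variable regions with direct-repeat seeds, single-nucleotide variants, half-site ablations and random human genomic background sequences, printed on custom Agilent 4×180K protein-binding microarrays. Arrays were incubated 1 h with ligand-free nuclear receptor dimers in PBS pH 7.4, 2% milk, 0.02% Triton X-100, 1 mM DTT, 0.2 mg/mL BSA and 0.4 mg/ml salmon testes DNA. Antibodies against each partner (one per run) detected binding, and scanned fluorescence was regression-normalized. Binding z-scores use the random background probes as reference.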
# [2] = system: LXRa:RXRa (NR concentration 270 nM, RXRa partner concentration 90 nM)
# In short: as §1
# [3] = system: LXRa homodimer (NR concentration 270 nM)
# In short: as §1
# [4] = system: LXRb:RXRa (NR concentration 270 nM, RXRa partner concentration 90 nM)
# In short: as §1
# [5] = system: LXRb homodimer (NR concentration 270 nM)
# In short: as §1
# [6] = system: PPARa:RXRa (NR concentration 270 nM, RXRa partner concentration 90 nM)
# In short: as §1
# [7] = system: PPARg:RXRa (NR concentration 180 nM, RXRa partner concentration 90 nM)
# In short: as §1
# [8] = system: PPARg:RXRa 270nM:90nM, anti-RXR (NR concentration 270 nM, RXRa partner concentration 90 nM)
# In short: as §1
# [9] = system: PPARg:RXRa 30nM:10nM, anti-RXR (NR concentration 30 nM, RXRa partner concentration 10 nM)
# In short: as §1
# [10] = system: PPARg:RXRa 90nM:30nM, anti-RXR (NR concentration 90 nM, RXRa partner concentration 30 nM)
# In short: as §1
Sequence,PBM binding z-score [1],PBM binding z-score [2],PBM binding z-score [3],PBM binding z-score [4],PBM binding z-score [5],PBM binding z-score [6],PBM binding z-score [7],PBM binding z-score [8],PBM binding z-score [9],PBM binding z-score [10]
TCTCGGAGGCCACGAAAGGTCAGAGCTCGACATC,3.4,5.27,1.95,3.63,-0.386,3.82,1.39,2.91,2.22,2.46
CCGACTGGGGCAGAAAGGTTACCATCCCATCCGG,0.0864,0.742,-0.151,0.878,-0.971,2.03,1.44,2.53,0.448,1.96
GCTAGCAGGCCATTTGGGTCTCTCAATGACGGGC,-0.43,-0.541,-0.417,-0.913,-1.24,-0.217,-0.0162,-0.509,-1.01,-0.9
CCGAGTAGGTTATGGGGCATTCGGGCAACGGTGA,0.24,0.637,0.00114,0.528,-0.313,2.4,3.36,4.85,2.16,4.57
GCTAGTTGGTCAGTAAAAGGGCACACACCGGTCG,0.16,0.257,0.266,0.266,-0.104,0.841,0.709,1.04,0.0544,0.502
TCAAATAGGTAAAAGGTGAAAGTCGGTGTGGTAA,2.23,1.93,0.419,2.06,-0.106,5.45,8.26,8.33,8.45,9.13
AGGATGAGGTTAAGATCAGGGAAACAGAATACAT,2.5,2.06,0.0836,2.16,0.492,3.06,1.63,1.38,0.783,1.01
GATACAGGGTCAAGGCAAGAGTACGCGTATTGAT,6.93,4.47,0.251,3.95,0.189,6.03,6.09,5.4,2.18,4.16
AGAACGAGGGCACGCTGAGATGATAGCAGAGTAG,0.695,0.423,-0.425,0.0557,-0.697,2.1,2.33,1.98,0.819,1.41
AATACAGAGTCATCGTAGGCCAGAGTACGCACAG,0.102,0.331,-0.311,-0.227,-0.569,-0.149,0.955,0.273,-0.0148,0.175
TAGCCTAGGTCATTGCGCCAGTATAGTACGCATC,4.86,3.69,1.05,2.41,0.632,3.48,2.25,2.49,0.591,1.63
CCAGTCAGGTGAAAGGTAACTCAGTCTGGTACGC,0.669,0.466,-0.287,0.541,-0.583,3.61,6.45,6.44,5.15,7.56
CCTACTGGGCCATTCAGAGGCCATTGATCATATG,-0.101,-0.261,-0.0422,-0.326,-0.546,0.543,0.541,0.6,-0.265,0.287
TCATATAGGTAAATGATAGGTGAAAGTCCGATCT,1.32,1.17,0.558,1.22,0.404,1.74,1.51,2.71,3.76,3.23
ACAGACAGGTGAGTGAAGGTAACTCACCTGGACG,0.567,0.338,-0.604,-0.347,-0.328,0.358,0.593,0.216,0.0231,-0.144
AGTCAAAGTTCATCTAGATAACGTAAGATATGCT,7.05,5.89,5.02,4.13,1.82,5,6.44,6.12,3.12,5.43
TCTAGCAGGACAGAGGGTCACTCAAGAGGTACGG,0.869,1.11,-0.354,1.18,-0.839,2.19,1.45,2.25,2.15,2.31
CGAACTAGGTCATTGACAGGACAGTCAATAGTAA,4.28,3.15,0.489,2.19,0.17,4.74,7.38,6.08,3.32,5.75
GCTCGGAGGACAACGTCAGAGCTTTGTCCGTAGA,-0.816,-1.18,-1,-1.15,-1.11,-0.78,-0.651,-1.1,-1.29,-1.22
TCATTTAGGTAATACAGGTGAAAGTCGGCATCTA,1.6,1.41,0.774,1.47,1.18,2.02,0.962,2.92,4.52,3.72
TCTTTTAGTTGATTAGGGCAACCGAAACAGCGGA,1.17,0.955,0.422,0.976,2.11,1.45,0.152,2.66,4.27,3.34
CAAACTAGGTCATAGAGGTCAAAGTCCGTGCGTA,7.25,6.71,8.36,6.15,2.33,6.49,9.13,7.74,6.17,7.92
ACTAGCAGGCCAAGTTTGGATCACTCAAACAAAG,-0.476,-0.653,-0.239,-0.541,-0.521,-0.385,0.154,-0.662,-0.693,-0.835
GCAACGAGGGCAAAGTTGATAGCATCTGTCGACG,1.14,1.01,-0.469,0.805,-0.643,3.7,5.92,6.03,4.83,6.51
TCAGCTAGGTCAGTTGGTCAGCTAACGAGCTGCC,0.695,0.358,-0.597,0.201,-0.435,1.22,0.615,1.71,1.93,1.94

Sequence,PBM binding z-score [1],PBM binding z-score [2],PBM binding z-score [3],PBM binding z-score [4],PBM binding z-score [5],PBM binding z-score [6],PBM binding z-score [7],PBM binding z-score [8],PBM binding z-score [9],PBM binding z-score [10]
ATCTCTAGGTAAGACCCAGTTCAGTGAAGAACGC,0.43,0.778,0.612,0.599,0.872,0.54,0.457,0.208,0.196,0.526
TCGAGTAGGTTACCAATAGGGCATTCAGCTTTCT,0.215,2.16,-0.0808,0.671,-1.16,1.36,0.697,1.32,1.08,1.1
CGAACTAGGTCAAGGACAGTGTATCTCCGCACGC,3.62,2.36,0.431,1.57,-0.208,4.9,7.62,6.48,3.91,5.64
CCTATTTGGTCAAGGTCACACACGCTATAGGTAC,4.34,4.04,2.64,4.09,1.47,4.33,3.07,3.58,1.55,2.5
ATATGTAGGTTACATCCGGTTCATTCAGGCTATG,1,4.13,1.07,2.07,0.614,3.53,5.17,4.39,2.2,3.81
CAAACTAGGTCAATGTCAAAGTCGGTTTGTGCCA,3.38,2.45,0.407,1.97,0.714,4.9,7.78,6.44,4.27,6.04
CAAACTAGGTAAAAGGTCAAAGTCGAGCCAACCA,6.21,6.09,4.59,5.87,2.23,6.92,12.1,10.2,11,11.4
AGAACGAGGGCAATGAGTTGATATCACGGGTGGC,0.383,0.334,-0.363,-0.00546,-0.245,1.52,1.86,1.07,0.219,0.833
TCTATTAGTCGATTAGGGCAACCGAAACAGCGGA,0.523,0.509,0.385,0.608,0.293,0.759,0.292,2.12,3.61,2.99
CCCTACGGGTCAAGGTTATAGCACGGGTGGTACG,5.27,3.4,0.278,2.78,-0.151,4.7,3.55,4.19,1.1,2.75
TCTATTAGTTGATTAGGGCAACCTAAACAGCGGA,0.561,0.704,0.325,0.595,0.8,0.918,0.209,1.95,3.39,2.86
CGAACTAGATCATTGACAGGACAGTGAATAGTAA,-0.0761,-0.268,0.18,-0.274,-0.0892,0.0131,0.572,-0.333,0.0975,0.113
TCTATTCGTTGATTAGGGCAACCGAAACAGCGGA,0.77,0.642,-0.323,0.409,0.94,0.827,0.127,1.93,3.6,2.72
CAAACTAGCTCACAGAGGTCAAAGTCCGTGCGTA,4.84,5.04,5.7,4.99,1.59,4.82,2.1,3.38,1.05,2.74
CGTCCTAGGTCAATGCTAGGTCAGTGAAAGCATT,3.74,3.83,1.98,2.38,0.076,3.34,1.92,2.52,0.255,1.31
CGAACAAGGTCAAGGACAGTGAATCTCCGCACGC,7.13,5.06,0.53,3.78,0.377,5.74,5.98,5.82,2.42,4.59
ACCGACAGGTGATGAAGGTAACTCAGGCTATCAT,-0.0834,-0.243,-0.257,-0.498,-0.393,0.179,0.492,-0.102,-0.173,-0.00846
CTCGAAAGGTCGTGCTCAAGTGAGTATACCAAAC,5.4,3.95,0.0272,3.51,0.363,4.73,2.57,3.77,0.732,2.35
CCTAGTCGGTCAAGGTCACACACGCTATAGGTAC,4.93,4.51,2.64,3.94,1.16,4.61,4.76,4.67,2.13,3.88
TATACAGGGTCAAAGGCCAGAGTGCGAATGTCGA,7.16,6.05,2.6,4.8,2.58,6.08,8.23,7.43,5.95,7.86
ATCGAAAGGTCGAAGGTGTGTATACCCACCCGAA,3.46,3.02,0.143,2.37,0.416,4.08,2.6,3.32,1.5,2.35
CCTAGTTGGTCAGGATGTCACACACCGGATATGA,-0.184,-0.0235,0.256,0.227,0.348,0.0864,0.898,0.76,-0.14,0.424
CCGACTGGGACAGAAAGGTTACCATACCATCCGG,0.177,0.493,-0.124,0.512,-1.05,1.71,1.4,1.74,0.364,1.34
ATCTCTAGGTAAAGTTCAGTGATAGATCGATAGA,1.49,1.95,1.88,1.14,1.34,2.39,3.59,4.16,2.3,3.88
